Here are results for 5 compounds from PubChem BioAssay.

A short description of test [1]: small molecules captured by biotinylated probe aFSTL3 – biochemical, small-molecule microarray, fluorescence 635/667, stem cell growth factor project, primary screen (AID 1064).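 Note: measures binding of the biotinylated anti-FSTL3 antibody to printed compounds.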 Particulars: higher = more signal.
Test [2] can be described thus: binders from COS7 lysate, DM2A8 probe, primary screen, torsin A project, cell lysate, small-molecule microarray, fluorescence 635/667 (AID 1065). The conditions noted are these: higher = more signal, COS7 lysate expressing mutant human TOR1A.
Test [3] in a line: small molecules captured by biotinylated probe aFGF2 – biochemical, small-molecule microarray, fluorescence 635/667, stem cell growth factor project, primary screen (AID 1067).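 Note: measures binding of biotinylated aFGF2 protein to printed compounds on slides; z-score merges feature fluorescence and signal-to-noise across triplicate slides.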 The conditions noted are these: higher = more signal.
Test [4] in a line: small molecules captured by biotinylated probe aFGF10 – biochemical, small-molecule microarray, fluorescence 635/667, stem cell growth factor project, primary screen (AID 1071).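 Note: score merges 667 nm spot intensity and signal to noise from triplicate slides.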 Particulars: higher = more signal.
The target of test [5] is Neurogenic locus notch homolog protein 2 (Homo sapiens) (UniProt Q04721). The experiment in a line: small molecules binding Notch2 protein – biochemical, small-molecule microarray, 635 nm fluorescence, stem cell growth factors, primary screen (AID 1073). The conditions noted are these: higher = more signal.
Chain of Neurogenic locus notch homolog protein 2 (Homo sapiens) (Q04721 whole entry, looked up, canonical isoform): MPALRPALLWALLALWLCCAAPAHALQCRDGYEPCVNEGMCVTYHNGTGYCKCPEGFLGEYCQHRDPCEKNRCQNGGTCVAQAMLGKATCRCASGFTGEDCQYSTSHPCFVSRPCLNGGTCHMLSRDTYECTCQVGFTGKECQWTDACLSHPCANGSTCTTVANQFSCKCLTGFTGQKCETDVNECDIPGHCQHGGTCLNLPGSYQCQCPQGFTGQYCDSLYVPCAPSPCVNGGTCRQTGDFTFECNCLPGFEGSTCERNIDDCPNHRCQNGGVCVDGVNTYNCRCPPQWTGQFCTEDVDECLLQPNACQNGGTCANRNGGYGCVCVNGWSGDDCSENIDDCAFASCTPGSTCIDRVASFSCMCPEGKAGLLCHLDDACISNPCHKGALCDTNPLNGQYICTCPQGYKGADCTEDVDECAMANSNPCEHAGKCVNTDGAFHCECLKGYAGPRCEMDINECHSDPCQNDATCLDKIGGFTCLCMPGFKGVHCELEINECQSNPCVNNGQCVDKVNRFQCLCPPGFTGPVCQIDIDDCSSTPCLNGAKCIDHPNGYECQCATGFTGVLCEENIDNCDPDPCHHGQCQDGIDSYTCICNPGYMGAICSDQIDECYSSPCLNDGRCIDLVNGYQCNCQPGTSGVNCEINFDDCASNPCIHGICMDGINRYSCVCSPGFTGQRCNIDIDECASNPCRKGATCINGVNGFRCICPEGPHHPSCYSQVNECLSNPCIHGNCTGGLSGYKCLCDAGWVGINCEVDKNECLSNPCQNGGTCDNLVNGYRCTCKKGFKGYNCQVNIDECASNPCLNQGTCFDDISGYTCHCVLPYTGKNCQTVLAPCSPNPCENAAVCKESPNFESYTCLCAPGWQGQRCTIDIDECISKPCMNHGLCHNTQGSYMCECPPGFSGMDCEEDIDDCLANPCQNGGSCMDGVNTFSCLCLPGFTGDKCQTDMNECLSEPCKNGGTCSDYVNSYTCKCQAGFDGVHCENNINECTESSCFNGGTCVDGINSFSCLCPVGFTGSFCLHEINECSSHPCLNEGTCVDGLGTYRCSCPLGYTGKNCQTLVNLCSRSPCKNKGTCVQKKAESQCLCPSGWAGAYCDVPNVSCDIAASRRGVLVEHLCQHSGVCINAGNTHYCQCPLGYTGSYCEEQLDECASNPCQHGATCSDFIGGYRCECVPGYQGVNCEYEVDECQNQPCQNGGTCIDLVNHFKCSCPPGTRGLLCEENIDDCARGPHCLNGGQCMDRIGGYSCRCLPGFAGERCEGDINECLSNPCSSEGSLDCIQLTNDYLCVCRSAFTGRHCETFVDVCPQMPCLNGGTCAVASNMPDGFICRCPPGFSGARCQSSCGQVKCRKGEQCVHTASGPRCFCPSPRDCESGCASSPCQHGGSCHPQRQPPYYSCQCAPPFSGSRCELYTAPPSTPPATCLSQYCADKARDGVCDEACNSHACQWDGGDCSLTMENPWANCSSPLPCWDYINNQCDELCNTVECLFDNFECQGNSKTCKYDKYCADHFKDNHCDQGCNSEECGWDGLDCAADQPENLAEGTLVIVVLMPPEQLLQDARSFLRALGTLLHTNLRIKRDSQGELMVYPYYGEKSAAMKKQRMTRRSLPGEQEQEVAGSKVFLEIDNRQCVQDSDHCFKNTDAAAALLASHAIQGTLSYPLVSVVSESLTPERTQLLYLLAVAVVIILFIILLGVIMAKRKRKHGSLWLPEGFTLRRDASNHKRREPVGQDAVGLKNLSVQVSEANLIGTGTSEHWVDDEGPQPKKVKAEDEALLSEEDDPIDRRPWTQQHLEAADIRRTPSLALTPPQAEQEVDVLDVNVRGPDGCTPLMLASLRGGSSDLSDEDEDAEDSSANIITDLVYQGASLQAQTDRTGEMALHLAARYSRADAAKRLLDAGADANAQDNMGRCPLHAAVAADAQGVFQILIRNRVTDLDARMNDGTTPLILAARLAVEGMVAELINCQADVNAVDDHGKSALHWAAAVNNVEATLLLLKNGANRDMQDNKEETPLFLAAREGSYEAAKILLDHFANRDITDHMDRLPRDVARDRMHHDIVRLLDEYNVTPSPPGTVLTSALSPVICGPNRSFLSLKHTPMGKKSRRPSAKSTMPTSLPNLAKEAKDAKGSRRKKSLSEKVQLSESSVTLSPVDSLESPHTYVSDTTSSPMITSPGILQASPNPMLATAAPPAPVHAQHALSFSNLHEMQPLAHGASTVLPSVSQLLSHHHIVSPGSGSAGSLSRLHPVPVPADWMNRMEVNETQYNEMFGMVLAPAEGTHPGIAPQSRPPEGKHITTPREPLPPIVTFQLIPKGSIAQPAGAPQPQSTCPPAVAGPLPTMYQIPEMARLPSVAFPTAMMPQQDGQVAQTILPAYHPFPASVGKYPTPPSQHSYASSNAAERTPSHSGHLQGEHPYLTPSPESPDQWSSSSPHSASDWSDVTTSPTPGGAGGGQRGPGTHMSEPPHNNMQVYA
The target of test [6] is Pro-neuregulin-1, membrane-bound isoform (Homo sapiens) (UniProt Q02297). In words: small molecules binding neuregulin-1 protein – biochemical, small-molecule microarray, fluorescence 635/667, psychiatric disease protein project, primary screen (AID 1075).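 Note: score combines 667 nm spot fluorescence with signal to noise.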 Particulars: NRG1 binding, 635 nm fluorescence, higher = more signal.
Chain of Pro-neuregulin-1, membrane-bound isoform (Homo sapiens) (Q02297 whole entry, looked up, the tested form may be a part, canonical isoform): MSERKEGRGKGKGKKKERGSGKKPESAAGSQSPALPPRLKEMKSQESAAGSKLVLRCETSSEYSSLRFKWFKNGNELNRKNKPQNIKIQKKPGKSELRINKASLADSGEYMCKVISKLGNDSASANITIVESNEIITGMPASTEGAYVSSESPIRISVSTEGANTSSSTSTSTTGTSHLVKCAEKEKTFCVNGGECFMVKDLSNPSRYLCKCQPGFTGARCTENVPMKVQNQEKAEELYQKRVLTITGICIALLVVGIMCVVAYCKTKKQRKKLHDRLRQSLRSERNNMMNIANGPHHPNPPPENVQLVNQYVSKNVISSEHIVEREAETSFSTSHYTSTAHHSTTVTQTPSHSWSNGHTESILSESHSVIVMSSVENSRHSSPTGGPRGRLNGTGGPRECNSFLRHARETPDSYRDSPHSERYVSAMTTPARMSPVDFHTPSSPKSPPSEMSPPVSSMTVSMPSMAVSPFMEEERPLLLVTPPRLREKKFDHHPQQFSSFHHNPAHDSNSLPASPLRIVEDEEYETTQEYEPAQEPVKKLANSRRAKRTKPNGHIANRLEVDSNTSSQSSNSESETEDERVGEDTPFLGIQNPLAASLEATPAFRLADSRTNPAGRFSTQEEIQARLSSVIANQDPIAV
The test system of test [7] is Neuregulin-1 EGF-like domain. The experiment in a line: small molecules binding NRG1 EGF domain – biochemical, small-molecule microarray, 635 nm fluorescence, primary screen (AID 1081).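 Note: binding of the protein to compounds printed on small-molecule microarray slides.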 Particulars: higher = more signal.
The nature of test [8]: FRG1 expression reporter modulators in myotubes – cell-based, C2C12 myotubes, firefly/Renilla luciferase, luminescence, FRG1 inhibition for FSHD, primary screen (AID 1084). The conditions noted are these: FRG1 promoter luciferase, higher = more signal, called active from +8 up or from −8 down.
A short description of test [9]: small molecules captured by biotinylated probe aFST – biochemical, small-molecule microarray, fluorescence 635/667, stem cell growth factor project, primary screen (AID 1086).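 Note: score merges 667 nm fluorescence with signal-to-noise of each printed compound spot.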 The conditions noted are these: higher = more signal.
Test [10] in a line: binders of probe aHhip on microarray, primary screen, stem cell growth factor project, biochemical, small-molecule microarray, fluorescence 635/667 (AID 1087).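 Note: score merges spot fluorescence at 667nm with spot signal to noise ratio.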 Particulars: higher = more signal.
Test [11] concerns PRMT1 (protein arginine N-methyltransferase 1). In words: small molecules binding arginine methyltransferase PRMT1 – biochemical, small-molecule microarray, 635 nm fluorescence, primary screen (AID 1088).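 Note: binding of Prmt1 protein to compounds spotted on small-molecule microarray slides.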 Particulars: higher = more signal.
Test [12] is described as follows: growth effects on S. cerevisiae YJM789 – YJM789 clinical isolate, OD600, 24 h, basal, primary screen (AID 1089).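 Note: growth of clinical yeast isolate S. cerevisiae YJM 789 seeded 1000 cells per well; test concentration not given here.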 The conditions noted are these: higher = more signal, called active from +8 up or from −8 down.
Test [13] in a line: S. pombe growth modifiers, basal conditions – strain 972, OD600, 24 h, no modulator, primary screen (AID 1090).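 Note: basal condition with compound alone and no growth modifier present; test concentration not given here.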 Particulars: S. pombe 972 growth, higher = more signal, called active from +8 up or from −8 down.
A short description of test [14]: budding yeast growth modifiers under rapamycin – strain BY4716, OD600, 96 h, primary screen (AID 1091). Note: test concentration not given here. Particulars: S. cerevisiae BY4716 + rapamycin, higher = more signal, called active from +8 up or from −8 down.
Test [15] addresses Torsin-1A-interacting protein 2 (Homo sapiens) (UniProt Q8NFQ8). In words: small molecules binding lysate-expressed LULL1 – cell lysate, human LULL1 lysate, 635/667 nm fluorescence, primary screen (AID 1092).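 Note: probe is lysate of COS7 cells overexpressing human LULL1; score merges per-feature 667 nm fluorescence with signal-to-noise.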 Particulars: small-molecule microarray, hLULL1 lysate binding, 635 nm fluorescence; higher = more signal.
The nature of test [16]: optical density change of DRC41 E. coli – strain DRC41, OD650, 24 h, E. coli filamentation project, primary screen (AID 1093).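 Note: MC1000 strain lacking acrAB efflux and sulA so SOS filamentation is blocked; test concentration not given here.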 The conditions noted are these: E. coli DRC41 growth, higher = more signal, called active from +8 up or from −8 down.
A short description of test [17]: probe aLefty2 binding to arrayed compounds – biochemical, biotinylated probe, 635/667 nm fluorescence, primary screen (AID 1094).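 Note: score merges spot fluorescence near 667 nm with spot signal-to-noise ratio.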 Particulars: small-molecule microarray, higher = more signal.
The subject of test [18] is Noggin (protein binding on small-molecule microarray). The experiment in a line: small molecules binding Noggin protein – biochemical, 635/667 nm fluorescence, primary screen (AID 1095).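 Note: score merges 667 nm feature fluorescence with signal to noise over triplicate slides.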 The conditions noted are these: 635 nm fluorescence, higher = more signal.
Test [19] addresses Neurogenic locus notch homolog protein 3 (Homo sapiens) (UniProt Q9UM47). In words: small molecules binding NOTCH3 protein – biochemical, 635/667 nm fluorescence, primary screen (AID 1096). Particulars: small-molecule microarray, 635 nm fluorescence, higher = more signal.
Test [20] can be described thus: probe aEGFR binding to arrayed compounds – biochemical, biotinylated probe, 635/667 nm fluorescence, primary screen (AID 1097).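 Note: probe is a biotinylated anti-EGFR antibody binding compounds printed on slides; score combines fluorescence near 667 nm and signal to noise of each spot.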 The conditions noted are these: small-molecule microarray, higher = more signal.

Structures are written as SMILES. Calls of active or inactive are those of the source.

Chain of Torsin-1A-interacting protein 2 (Homo sapiens) (Q8NFQ8 whole entry, looked up): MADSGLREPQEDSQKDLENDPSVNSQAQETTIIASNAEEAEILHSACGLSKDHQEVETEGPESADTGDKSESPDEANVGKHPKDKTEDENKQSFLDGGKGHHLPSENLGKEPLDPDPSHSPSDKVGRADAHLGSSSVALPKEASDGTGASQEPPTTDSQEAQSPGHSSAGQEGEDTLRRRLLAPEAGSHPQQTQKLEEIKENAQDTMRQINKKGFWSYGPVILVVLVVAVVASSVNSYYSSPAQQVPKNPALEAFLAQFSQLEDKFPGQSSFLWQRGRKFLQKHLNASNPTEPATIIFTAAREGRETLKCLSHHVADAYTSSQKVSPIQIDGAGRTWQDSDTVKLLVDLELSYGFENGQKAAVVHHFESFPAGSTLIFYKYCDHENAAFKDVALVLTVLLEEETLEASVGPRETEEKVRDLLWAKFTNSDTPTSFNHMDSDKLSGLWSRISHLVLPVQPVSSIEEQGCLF

Regarding `CC(CCN1CCCc2nc(C)c(C)cc21)=NOC[C@@H](C)[C@H](OCc1ccccc1)C(C)C`, the composite z-score in test [1] is -0.247; in test [2] it was -0.325; in test [3], -0.15; in [4], -0.0055; in [5], -0.766; in test [6], -0.162. Moreover, the composite z-score in test [7] is -0.995; in [9], -0.342; in [10], 0.236; in test [11], -0.0185; in test [15] it was 1.4; in test [17], -0.286. Moreover, the composite z-score is -0.187 in test [18], -0.763 in [19] and -0.183 in [20]. The z-score in test [8] is -0.14 (inactive); in test [12] it was -2.02 (inactive); in test [13] it was -1.8 (inactive); in test [14] it was -0.788 (inactive); in test [16], -0.287 (inactive).

In the case of `COc1ccc(COC(=O)NN=C2C[C@@H](O)[C@@H](O)[C@@H]3[C@@H]4C(=O)N(C5CCCCC5)C(=O)[C@@H]4CC[C@@H]23)cc1`, the composite z-score was 0.848 in test [1]; -0.132 in test [2]; -0.0883 in [3]; -0.176 in test [4]; -0.515 in test [5]; -0.112 in test [6]. For the same compound, the composite z-score in test [7] is -0.313; in [9] it was 1.34; in [10] it was -0.48; in [11], 0.35; in [15] it was 0.611; in test [17], 0.687. Moreover, the composite z-score is 0.159 in test [18], -0.218 in [19] and -0.127 in test [20]. Besides, the z-score is 0.468 (inactive) in [8]; -0.703 (inactive) in test [12]; -1.86 (inactive) in test [13]; -0.617 (inactive) in test [14]; -1.03 (inactive) in [16].

`COc1ccc(O[C@H]2C=C[C@@H](c3ccccc3)O[C@@H]2COC(=O)NCc2cccc3ccccc23)cc1`: the composite z-score is -0.0348 in test [1]; -0.0761 in [2]; -0.107 in [3]; 0.0599 in test [4]; -0.096 in test [5]; -0.027 in [6]. For the same compound, the composite z-score in [7] is 0.0452; in test [9], -0.116; in test [10], -0.294; in [11], 0.133; in test [15], 0.33; in test [17], -0.106. Also, the composite z-score in test [18] is 0.0672; in test [19], -0.574; in [20] it was -0.122. In addition, the z-score in [8] was -0.97 (inactive); in test [12] it was 0.68 (inactive); in test [13], 0.393 (inactive); in test [14] it was 1.28 (inactive); in test [16], -0.477 (inactive).

On to `CC(C)=NO[C@H](C)c1cn([C@@H]2COC[C@H]2O)nn1`, for which the composite z-score in test [1] is -0.517; in test [2], -0.276; in [3], -0.163; in test [4], 0.517; in test [5], 0.712; in [6], 0.0493. Besides, the composite z-score in [7] was 0.305; in test [9], 0.362; in [10] it was -0.0618; in test [11], 0.629; in test [15], 0.242; in [17], -0.0936. In addition, the values for the composite z-score in [18], in test [19] and in test [20] were 0.683, 0.562 and 0.0102, respectively. For the same compound, the z-score in [8] was -0.807 (inactive); in [12] it was -0.173 (inactive); in [13], -1.02 (inactive); in test [14], 0.127 (inactive); in test [16], 0.132 (inactive).

Regarding `C#CCCCON=C1[C@H]2CCn3c(=O)n(Cc4cc5c(cc4Cl)OCO5)c(=O)n3[C@H]2[C@H](O)[C@@H]2O[C@H]12`, the composite z-score in test [1] was -0.652; in test [2] it was 0.203; in [3], -0.108; in test [4], 0.365; in [5] it was 0.63; in [6] it was 0.113. Besides, the composite z-score is 0.107 in [7]; 0.241 in [9]; -0.0645 in test [10]; 0.0698 in test [11]; 0.0322 in test [15]; 0.147 in test [17]. Moreover, the results for the composite z-score in test [18], in [19] and in [20] were 0.508, 0.836 and -0.191, respectively. The z-score in test [8] was -0.12 (inactive); in [12] it was 0.842 (inactive); in [13] it was 1.28 (inactive); in test [14], 1.63 (inactive); in test [16], 0.314 (inactive).
